The text below walks through data of ChEMBL document CHEMBL3988442, “University of Dundee, Small-Polar-MMV Screening Library” (2021).

In the assay the target is T1, Aspartate--tRNA(Asp/Asn) ligase (Mycobacterium tuberculosis (strain ATCC 25618 / H37Rv)) (UniProt P9WFW3).
T1 sequence (whole entry): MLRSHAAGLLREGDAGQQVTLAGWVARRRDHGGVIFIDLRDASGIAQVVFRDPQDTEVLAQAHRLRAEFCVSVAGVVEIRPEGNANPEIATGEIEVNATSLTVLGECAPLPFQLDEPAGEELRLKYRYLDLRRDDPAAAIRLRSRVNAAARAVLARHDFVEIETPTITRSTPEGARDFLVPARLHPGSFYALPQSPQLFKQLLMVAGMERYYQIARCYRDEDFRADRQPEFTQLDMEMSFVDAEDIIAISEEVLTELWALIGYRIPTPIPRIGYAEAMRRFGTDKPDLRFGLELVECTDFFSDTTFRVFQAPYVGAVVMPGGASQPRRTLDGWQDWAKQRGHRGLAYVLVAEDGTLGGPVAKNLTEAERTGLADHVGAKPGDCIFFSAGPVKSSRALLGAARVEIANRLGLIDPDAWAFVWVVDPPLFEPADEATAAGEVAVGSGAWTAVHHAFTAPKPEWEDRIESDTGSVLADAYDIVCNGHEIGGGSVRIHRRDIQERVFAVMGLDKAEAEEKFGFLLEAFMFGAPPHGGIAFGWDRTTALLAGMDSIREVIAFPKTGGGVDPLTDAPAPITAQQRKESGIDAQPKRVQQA
The assay is described as follows: Assay for Asp RNA synthetase-1 from Mycobacterium tuberculosis. The class given is functional. Also noted: scale not given: in the data most compounds retested in dose-response had high values. The conditions noted are these: 30 µM.
On to `CCn1nc(CC(C)C)cc1C(=O)N1CC[C@@H](O)C1`, for which the Percent Effect is -5.25%. Consider `COc1cccc(-c2noc(-c3ccc(NCC4CC4)nc3)n2)c1OC`, for which the Percent Effect is -3.57%. As to `CN(CCO)Cc1nnc(C2CCN(C(=O)C(C)(C)C)CC2)n1C`, the Percent Effect is 3.14%. Next, `CCN(CC)C(=O)CCNC(=O)Cc1nc(-c2ccco2)oc1C`: -1.21%; `CCC(C(=O)NC)N(c1cccc(C)c1)S(C)(=O)=O` (stereo not given): -2.86%; `COc1ccc(NC(=O)CCC2CCCN(Cc3ncon3)C2)c(C)c1` (stereo not given): 1.11%. Regarding `Cc1nn(CCn2ccnc2-c2cc3n(n2)CCCNC3)c(C)c1Cl`, the Percent Effect is -0.0115%.

On to `CSCCC1c2nc[nH]c2CCN1Cc1ccnc2ccccc12` (stereo not given), for which the Percent Effect worked out at 5.78%. With `CCS(=O)(=O)N1CCC(c2nnc(CN3CCCC3)n2C2CC2)CC1`, the Percent Effect is -0.379%. In the case of `Cc1cc(F)ccc1CN1CCC(O)(CN2CCCCC2)C1` (stereo not given) it was -0.747%; in that of `CN(CCO)Cc1nnc(C2CCN(C3CCCCC3)CC2)n1C`, 4.1%. Next, `CCOCC(=O)N1C[C@@H](NC(C)=O)[C@H](c2ccc(OC)cc2)C1`: -0.287%; `c1cn(Cc2nnc(C3CCN(C4CCOCC4)CC3)n2C2CC2)cn1`: -3.53%; `O=C(CCc1c[nH]cn1)N1CC[C@@H](c2ccc3ccccc3c2)[C@H](O)C1`: -0.632%. For `CCOC1CCN(C(=O)c2c(Cl)c3ccccc3n2C)CC1`, the Percent Effect is -2.01%.

Turning to `Cc1cc(S(=O)(=O)N2CCCc3cc(F)cc(F)c32)sc1C(=O)O`, the Percent Effect was -0.908%. In the case of `CCC(O)CNC(=O)C1(N(C)Cc2ccccc2)Cc2ccccc2C1` (stereo not given) it was 2.72%; in that of `O=C(O)c1ccc(F)c(S(=O)(=O)Nc2ccc(-n3cccn3)c(Cl)c2)c1`, -5.11%. Next, `CCN(CC(=O)NC)C(=O)Cc1nc(-c2ccco2)oc1C`: -4.7%; `COc1cc(C(=O)N(CCC#N)Cc2ccccn2)cc(OC)c1C`: -3.83%; `CCc1cc(N2CCCNCC2)n2nc(C)c(C)c2n1`: -1.41%.

Take `CC(O)CN1CCN(C(=O)c2cnn(-c3ccccc3F)c2)CC1` (stereo not given): the Percent Effect is -2.52%. On to `CCCC(C)CN1CCC(n2cc(C3CCCC3)nn2)CC1` (stereo not given), for which the Percent Effect is 2.26%. Next, `N#Cc1cn(CC(=O)NC2CC2)c2ccc(Br)cc2c1=O`: 0.517%. On to `COC(=O)CCN1CCCC1c1cccc2c1OCCO2` (stereo not given), for which the Percent Effect was -1.34%. In the case of `CNC(=O)NC(=O)CN1CCC(c2c[nH]c3ccc(OC)cc23)CC1` it was -2.54%. Next, `Cc1cc(C2CCCN2C(=O)NCc2cccc(F)c2)on1` (stereo not given): -1.23%; `CCN(CC1CN(Cc2ncc(C)o2)CCO1)c1cccnn1` (stereo not given): -1.34%; `NC(=O)CN1CC2(CCC1=O)CCN(Cc1cc(F)ccc1Cl)CC2`: 0.126%. On to `CCC(C(=O)NCc1ccncc1)N(c1ccc(OC)cc1)S(C)(=O)=O` (stereo not given), for which the Percent Effect is 1.25%. In the case of `O=C(CCNS(=O)(=O)c1ccccc1)NCc1ccoc1`, the Percent Effect is -2.82%.

In the case of `CC(C)CN1CCCn2nc(CNC(=O)CCN)cc2C1`, the Percent Effect is -0.839%.

In the case of `O=C(COc1cccc(Br)c1)N1CCN(c2nccs2)CC1`, the Percent Effect was found to be 1.41%. In the case of `Cc1nn(C)c(Cl)c1C1CCCN1c1ncnc2sccc12` (stereo not given) it was -2.03%; in that of `Cc1ccc(CNC(=O)N(Cc2ccccc2F)C2CC2)cn1`, -0.931%. Consider `O=C(c1cnn(-c2ccccc2F)c1)N1CCN(CCO)CC1`, for which the Percent Effect is -3.94%.

On to `CN(C)C(=O)CNC(=O)c1cc(Br)c2c(c1)OCCO2`, for which the Percent Effect stood at 3%. Next, `Cc1ccc(C(=O)N2CCN(S(C)(=O)=O)CC2)cc1N1CCNC1=O`: -4.61%.

In the case of `O=C1O[C@@H]2CN(Cc3ccccc3)C[C@@H]2N1CCCN1CCOCC1`, the Percent Effect was -3.37%. In the case of `CC(C)Nc1ncc(CN2C[C@@H](CN3CCC(O)CC3)[C@@H](CO)C2)cn1` it was -1.99%.
